Records with an inconclusive call do not appear. A number with no mark means an inactive call. The source made the active and inactive calls. The call rests on the fitted dose curve; in most records, active means well fitted curve in the direction sought with a large enough effect in the repeat runs; inconclusive means weak or mixed curves; inactive means no such curve, though single readings can be large; an effect the other way counts as inactive or inconclusive.
test: qHTS assay to identify small molecule antagonists of the retinoid acid receptor (RAR) signaling pathway - cell viability counter screen (AID 1159551); settings: C3RL4 cells viability, ATP luminescence (CellTiter-Glo), 6 h; series mostly up to 92.4 µM; activity change, negative = cytotoxicity: at the top concentration; further: nearly all actives have a fitted effect of over 35% in size
Method in brief: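 Cytotoxicity counter screen: ATP content quantified by CellTiter-Glo luminescence in C3RL4 cells treated 6 hr at 37 C with compound and retinol (1 uM final). Cells plated at 1,000/well and cultured overnight before dosing.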
On the % scale 0 is the no-effect control and ±100 the full control effect; potency means the concentration at half of the fitted maximal effect.

Row | Structure (SMILES) | activity change, negative = cytotoxicity | Potency
1 | CCOc1ccc(Cc2nccc3cc(OCC)c(OCC)cc23)cc1OCC | -7.87% [at 42.5 µM] | 
2 | CC1=C(Br)C(=O)C(Br)=C/C1=C(/c1ccccc1S(=O)(=O)O)c1cc(Br)c(O)c(Br)c1C |  | 16.5 µM (active)
3 | CCC(C)COC(C)=O (centres undefined) | -1.28% | 
4 | COc1ccccc1N1CCN(CCCCNC(=O)c2ccc(-c3ccc(C(C)=O)cc3)cc2)CC1 | -5.08% [at 42.5 µM] | 
5 | Nc1nnc(-c2ccc([N+](=O)[O-])o2)o1 | -2.82% | 
6 | CC(C)c1nc(CN(C)C(=O)N[C@H](C(=O)N[C@@H](Cc2ccccc2)C[C@H](O)[C@H](Cc2ccccc2)NC(=O)OCc2cncs2)C(C)C)cs1 | 4.02% [at 42.5 µM] | 
7 | Cc1ccc(Cl)c(Nc2ccccc2C(=O)O)c1Cl | 0.442% [at 42.5 µM] | 

test: qHTS assay to identify small molecule antagonists of the retinoic acid receptor (RAR) signaling pathway (AID 1159552; further: nearly all actives have a fitted effect of over 50% in size); settings: C3RL4 RARE luciferase reporter, retinol-stimulated, 6 h; series mostly up to 92.4 µM; activity, negative = inhibition: at the top concentration
Method in brief: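 Test chemicals and DMSO controls were pin-transferred onto C3RL4 cells a day after seeding; retinol (1 uM final) followed at once. Luminescent reporter output was quantified after 6 hr of co-incubation and 30 min with detection reagent.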

Row | Structure (SMILES) | activity, negative = inhibition | Potency
8 | O=C(/C=C/c1ccccc1)OCCc1ccccc1 | 128% | 
9 | CN1C(=O)c2ccccc2C1=O | 5.22% | 
10 | CCc1ccccc1 | 0.609% | 
11 | CC1(C)[C@H](C(=O)O)N2C(=O)C[C@H]2S1(=O)=O | 8.05% [at 42.5 µM] | 
12 | O=C1c2ccccc2C(=O)C1c1ccc(Br)cc1 | 69.5% [at 42.5 µM] | 
13 | CN1CCCN=C1COC(=O)C(O)(c1ccccc1)C1CCCCC1 (centres undefined) | -2.67% [at 42.5 µM] | 
14 | CC1CC(OC(=O)C(O)c2ccccc2)CC(C)(C)N1C (centres undefined) | 0.83% [at 42.5 µM] | 
15 | CC(C)=CCC1C(=O)N(c2ccccc2)N(c2ccccc2)C1=O | 9.98% [at 42.5 µM] | 
16 | Cc1ccc(CO)cc1 | -17.2% | 
17 | O=C(CCc1ccc(O)cc1)c1c(O)cc(O)cc1O | 8.24% | 
18 | COc1cc(N)c(Cl)cc1C(=O)NC1CCN(CCCOc2ccc(F)cc2)CC1OC (centres undefined) | 0.267% [at 42.5 µM] | 
19 | c1ccc(C[n+]2cccc3ccccc32)cc1 | 12.4% | 
20 | CCC(C)(C)OC | 18.2% | 
21 | COc1ccccc1Oc1c(NS(=O)(=O)c2ccc(C(C)(C)C)cc2)nc(-c2ncccn2)nc1OCCO | 179% [at 42.5 µM] | 
22 | c1cc(N(CC2CO2)CC2CO2)ccc1Cc1ccc(N(CC2CO2)CC2CO2)cc1 (centres undefined) | 83.4% | 
23 | CC(C)C=O | -14.2% | 
24 | CC(=O)NC1(c2cccc(F)c2)CCN(CC[C@@]2(c3ccc(Cl)c(Cl)c3)CN(c3ccccc3)C(=O)CO2)CC1 |  | 43.4 µM (active)
25 | CCOC(=O)c1ccccc1C(=C1C=C(Br)C(=O)C(Br)=C1)c1cc(Br)c(O)c(Br)c1 | -1.73% [at 42.5 µM] | 
26 | Cc1ccc(OC(=O)c2ccccc2O)cc1 | 88.7% | 
27 | C=CC(=O)OCC1CC2CC1C1CCC(COC(=O)C=C)C21 (centres undefined) |  | 8.63 µM (active)
28 | CCOc1ccc(Cc2nccc3cc(OCC)c(OCC)cc23)cc1OCC | -0.545% [at 42.5 µM] | 
29 | CCC(C)COC(C)=O (centres undefined) | 36.2% | 
30 | COc1ccccc1N1CCN(CCCCNC(=O)c2ccc(-c3ccc(C(C)=O)cc3)cc2)CC1 | -13% [at 42.5 µM] | 
31 | CC(C)c1nc(CN(C)C(=O)N[C@H](C(=O)N[C@@H](Cc2ccccc2)C[C@H](O)[C@H](Cc2ccccc2)NC(=O)OCc2cncs2)C(C)C)cs1 | -3.62% [at 42.5 µM] | 
32 | Cc1ccc(Cl)c(Nc2ccccc2C(=O)O)c1Cl | 15.6% [at 42.5 µM] | 

test: qHTS assay to identify small molecule agonists of the retinoic acid receptor (RAR) signaling pathway (AID 1159553); settings: C3RL4 RARE luciferase reporter, agonist, 6 h; activation: at 73.3 µM (top of the series)
Method in brief: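 Luminescence was measured 30 min after luciferase reagent addition at room temperature. Before that, C3RL4 reporter cells (1,000 per well, plated overnight) were treated with compound for 6 hr at 37 C and 5% CO2.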

Row | Structure (SMILES) | Potency | activation
33 | O=C(/C=C/c1ccccc1)OCCc1ccccc1 | 2.73 µM (active) | 
34 | O=C1c2ccccc2C(=O)N1CCc1noc(-c2ccc(CN3CCCCCC3)s2)n1 |  | -5%
35 | CCCCCCCCCI |  | -3.27% [at 94.8 µM]
36 | CN1C(=O)c2ccccc2C1=O |  | -10.3%
37 | Cc1cccc(O)c1N |  | 0.108% [at 94.8 µM]
38 | CCc1ccccc1 |  | 0.666% [at 94.8 µM]
39 | CC1(C)[C@H](C(=O)O)N2C(=O)C[C@H]2S1(=O)=O |  | 0.579%
40 | O=C1c2ccccc2C(=O)C1c1ccc(Br)cc1 |  | 13.6%
41 | CN1CCCN=C1COC(=O)C(O)(c1ccccc1)C1CCCCC1 (centres undefined) |  | 0.952%
42 | CC1CC(OC(=O)C(O)c2ccccc2)CC(C)(C)N1C (centres undefined) |  | 0.984%
43 | CN1CCCC(n2nc(Cc3ccc(Cl)cc3)c3ccccc3c2=O)CC1 (centres undefined) |  | -7.74%
44 | CC(C)=CCC1C(=O)N(c2ccccc2)N(c2ccccc2)C1=O |  | 2.56%
45 | Cc1ccc(CO)cc1 |  | 0.264% [at 94.8 µM]
46 | O=C(O)c1cccc(-c2noc(-c3ccccc3F)n2)c1 | 0.003 µM (active) | 
47 | COc1cc(N)c(Cl)cc1C(=O)NC1CCN(CCCOc2ccc(F)cc2)CC1OC (centres undefined) |  | -8.45%
48 | c1ccc(C[n+]2cccc3ccccc32)cc1 |  | -0.764%
49 | CCC(C)(C)OC |  | 0.633%
50 | COc1ccccc1Oc1c(NS(=O)(=O)c2ccc(C(C)(C)C)cc2)nc(-c2ncccn2)nc1OCCO |  | 0.576%
51 | O=C(O)CCc1nc(-c2ccccc2)c(-c2ccccc2)o1 |  | -4.07%

Row | Structure (SMILES) | Potency | activation
52 | c1cc(N(CC2CO2)CC2CO2)ccc1Cc1ccc(N(CC2CO2)CC2CO2)cc1 (centres undefined) | 30.6 µM (active) | 
53 | COc1ccccc1N1CCN(CC(O)COc2cccc3ccccc23)CC1 (centres undefined) |  | -18.6%
54 | CC(C)C=O |  | -0.781% [at 94.8 µM]
55 | COC(=O)CS |  | -11.8%
56 | CCOc1cccc(-n2cc(C(=O)N3CCN(c4cc(C(=O)O)c5ccccc5c4)CC3)nc2-c2ccc(C)cc2)c1 |  | 1.56%
57 | CCCCC(CC)COP(=O)(O)O (centres undefined) |  | -2.44% [at 94.8 µM]
58 | CC(=O)NC1(c2cccc(F)c2)CCN(CC[C@@]2(c3ccc(Cl)c(Cl)c3)CN(c3ccccc3)C(=O)CO2)CC1 |  | -15.3%
59 | CCOC(=O)c1ccccc1C(=C1C=C(Br)C(=O)C(Br)=C1)c1cc(Br)c(O)c(Br)c1 |  | -0.626%
60 | Cc1ccc(OC(=O)c2ccccc2O)cc1 | 6.86 µM (active) | 
61 | C=Cc1ccc(S(=O)(=O)O)cc1 |  | -5.46%
62 | CC(C)=CCC/C(C)=C/CC/C(C)=C/C(=O)OCC(=O)[C@@]1(O)CC[C@H]2[C@@H]3CCC4=CC(=O)C=C[C@]4(C)[C@H]3[C@@H](O)C[C@@]21C |  | -13.5%
63 | CCOc1ccc(Cc2nccc3cc(OCC)c(OCC)cc23)cc1OCC |  | -3.92%
64 | CC1=C(Br)C(=O)C(Br)=C/C1=C(/c1ccccc1S(=O)(=O)O)c1cc(Br)c(O)c(Br)c1C |  | -14.3%
65 | CCC(C)COC(C)=O (centres undefined) |  | 17.3%
66 | COc1ccccc1N1CCN(CCCCNC(=O)c2ccc(-c3ccc(C(C)=O)cc3)cc2)CC1 |  | 1.48%
67 | Nc1nnc(-c2ccc([N+](=O)[O-])o2)o1 |  | 1.69%
68 | CC(C)c1nc(CN(C)C(=O)N[C@H](C(=O)N[C@@H](Cc2ccccc2)C[C@H](O)[C@H](Cc2ccccc2)NC(=O)OCc2cncs2)C(C)C)cs1 |  | -0.129%
69 | Cc1ccc(Cl)c(Nc2ccccc2C(=O)O)c1Cl |  | 4.37%

From PubChem BioAssay (Tox21)
